Some test systems named below: BT-549 breast; MDA-MB-435 melanoma; SW-620 colon; MCF7 breast; HCT-116 colon; HCC-2998 colon; KM12 colon.
Common to all, as to experiment: NCI-60 one-dose screen, 48 h (100 = growth as untreated, 0 = no growth, -100 = all killed)
What all share (details): 10 µM unless noted

Each structure is given as a SMILES string. The panel holds about 83,000 compounds, 20% with a hit somewhere; the sample as a whole holds those more often.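 Activity criterion: percent growth below 10, measured after cells in 96-well plates were exposed to a single compound concentration for 48 hours.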 Values without a mark were called inactive. Active and inactive are the calls of the source.

Turning to `O=C(Nc1ncc(Cc2ccc(Cl)c(C(F)(F)F)c2)s1)c1ccc2nnsc2c1`, the growth was 65.5% with BT-549 breast; 22.6% in the experiment with MDA-MB-435 melanoma; 44.3% in the experiment on SW-620 colon; 20.4% in the experiment with MCF7 breast; 45% with HCT-116 colon; 10.6% in the experiment with HCC-2998 colon. Also, the growth with KM12 colon is 37.8%.
With `O=C1c2cccc3cccc(c23)C(=O)N1N1C(=O)c2cccc3c(N4CCOCC4)ccc(c23)C1=O`, the growth is 87.2% in the experiment with BT-549 breast; 102% in the experiment with MDA-MB-435 melanoma; 100% in the experiment with SW-620 colon; 94.9% in the experiment on MCF7 breast; 91.3% with HCT-116 colon; 100% with KM12 colon.
For the compound `CCCCCCC1(C)NCCO1` (stereo unspecified), the growth is 103% with BT-549 breast; 109% with MDA-MB-435 melanoma; 106% in the experiment on SW-620 colon; 99.7% in the experiment with MCF7 breast; 106% with HCT-116 colon; 99.2% in the experiment with HCC-2998 colon. Also, the growth in the experiment with KM12 colon was 106%.
In the case of `CCCCNC(=O)Oc1ccc(/C(=C(/CC)Cc2ccccc2)c2ccc(OCCN3CCCCCC3)cc2)cc1`, the growth with BT-549 breast is 87.3%; with MDA-MB-435 melanoma it was 61.5%; in the experiment on SW-620 colon, 25.1%; in the experiment on MCF7 breast, 0.876% (active); in the experiment on HCT-116 colon, -76.3% (active); with HCC-2998 colon, 34%. Also, in the experiment on KM12 colon, the growth is 37.5%.
Take `CCOC(=O)c1cc(C(=O)c2cc(OC)c(OC)c(OC)c2)n2ccc(-c3ccncc3)cc12`: the growth is 90.6% in the experiment on BT-549 breast; 106% in the experiment with MDA-MB-435 melanoma; 105% in the experiment with SW-620 colon; 107% in the experiment with MCF7 breast; 76.3% in the experiment with HCT-116 colon; 115% with HCC-2998 colon. The growth with KM12 colon was 100%.
Take `OCc1cccc(-c2ccc3ncc(-c4nc(NC5CC5)ncc4F)n3c2)c1`: the growth in the experiment with BT-549 breast was -7.54% (active); with MDA-MB-435 melanoma it was -31.7% (active); in the experiment on SW-620 colon it was 0.326% (active); in the experiment on MCF7 breast, -19.3% (active); in the experiment on HCT-116 colon, 1.41% (active); in the experiment with HCC-2998 colon, -0.971% (active). For the same compound, in the experiment with KM12 colon, the growth is -18.8% (active).
For `COC(=O)c1ccc2c(c1)C(=O)c1c-2n(CCCN)c(=O)c2cc([N+](=O)[O-])ccc12`, the growth in the experiment with MDA-MB-435 melanoma is -90.9% (active); in the experiment with SW-620 colon, -100% (active); in the experiment with MCF7 breast, -87.8% (active); in the experiment on HCT-116 colon, -100% (active); in the experiment with HCC-2998 colon, -94.9% (active); in the experiment with KM12 colon it was -97.2% (active).
`CCCCC(=O)Nc1ncc(Cc2ccc(Cl)cc2)s1`: the growth was 65% in the experiment on BT-549 breast; 0.64% (active) in the experiment on MDA-MB-435 melanoma; 37.7% in the experiment on SW-620 colon; 37.4% in the experiment on MCF7 breast; 53.6% in the experiment on HCT-116 colon; 65.8% in the experiment with HCC-2998 colon. Further, the growth with KM12 colon is 38.8%.
`N#Cc1cnc(NCCc2ccncc2)nc1-n1cnc2ccccc21`: the growth with BT-549 breast is 48.5%; in the experiment on SW-620 colon, 58.8%; in the experiment with MCF7 breast, 64.4%; with HCT-116 colon it was 24.8%; in the experiment with HCC-2998 colon, 58.5%; with KM12 colon, 25.9%.
Turning to `CCC(=C(c1ccc(OCCN2CCCC2)cc1)c1ccc(OCCN2CCCC2)cc1)c1ccc(Cl)cc1`, the growth in the experiment with BT-549 breast was 69.5%; in the experiment on MDA-MB-435 melanoma it was -91.2% (active); in the experiment with SW-620 colon, -77.7% (active); in the experiment with MCF7 breast, -76% (active); in the experiment on HCT-116 colon, -81% (active); in the experiment on HCC-2998 colon, -93.7% (active). Besides, in the experiment with KM12 colon, the growth is -74.2% (active).
Turning to `CCCCCCCCn1ccc2cc(NC(=O)Cn3cc(CN4CCCCC4)nn3)ccc21`, the growth in the experiment on BT-549 breast was 71.6%; in the experiment with MDA-MB-435 melanoma, -74.6% (active); in the experiment with SW-620 colon, -66.1% (active); in the experiment on MCF7 breast, 9.34% (active); in the experiment on HCT-116 colon it was 2.64% (active); with HCC-2998 colon, -70.4% (active). Also, the growth with KM12 colon was 19%.
In the case of `O=S(=O)(Nc1ccccc1)c1ccc(C2CC3(Cl)C(Cl)=C(Cl)C2(Cl)C3(Cl)Cl)cc1` (stereo unspecified), the growth with BT-549 breast is 76.4%; with MDA-MB-435 melanoma, 23.6%; in the experiment with SW-620 colon, 30.7%; with MCF7 breast it was 23.2%; in the experiment on HCT-116 colon, 17.6%; with HCC-2998 colon, 53.5%. Moreover, the growth in the experiment with KM12 colon was 22.7%.
With `CN1CCN(Cc2ccc3c(NNC(=O)c4ccccc4)nc4cc(F)ccc4n23)CC1`, the growth in the experiment with BT-549 breast was 49%; in the experiment with MDA-MB-435 melanoma, 28.1%; with SW-620 colon, 25.3%; with MCF7 breast it was 13.9%; with HCT-116 colon it was 27%; in the experiment on HCC-2998 colon, 32.1%. Moreover, the growth in the experiment on KM12 colon was 20%.
With `O=c1oc2ccc([N+](=O)[O-])cc2cc1Br`, the growth with BT-549 breast was 112%; in the experiment with MDA-MB-435 melanoma, 104%; with SW-620 colon, 98.1%; with MCF7 breast, 97.7%; in the experiment on HCT-116 colon it was 105%; in the experiment with HCC-2998 colon, 114%. Further, in the experiment on KM12 colon, the growth is 107%.
For the compound `Nc1ncnc2c1N=C(c1ccc(Cl)cc1)CC(c1ccc3c(c1)OCO3)N2` (stereo unspecified), the growth with BT-549 breast is 95.5%; in the experiment with MDA-MB-435 melanoma, 101%; in the experiment on SW-620 colon it was 100%; in the experiment on MCF7 breast it was 81.2%; in the experiment with HCT-116 colon, 83.7%; with KM12 colon, 103%.
Take `COc1cc(CNC(=O)/C=C/C=C/c2ccc3c(c2)OCO3)ccc1OCc1cn(-c2ccc(C)c(C)c2)nn1`: the growth with BT-549 breast was 88.3%; in the experiment with MDA-MB-435 melanoma, 76.9%; with SW-620 colon it was 92.1%; in the experiment with MCF7 breast, 81.9%; in the experiment with HCT-116 colon, 75.2%; with HCC-2998 colon, 98%. Moreover, the growth in the experiment on KM12 colon is 84%.
Regarding `N#CC1=C(N)Oc2c(sc3c(F)cccc23)C1c1ccc(F)cc1` (stereo unspecified), the growth is 30.9% in the experiment with BT-549 breast; -51.7% (active) with MDA-MB-435 melanoma; 35.8% in the experiment with SW-620 colon; 18.9% in the experiment on MCF7 breast; 17.4% in the experiment with HCT-116 colon; 57.2% in the experiment with HCC-2998 colon. In addition, the growth in the experiment on KM12 colon was 30.3%.
Turning to `C[C@H](NC(=O)[C@@H](C)N)[C@H](Oc1ccc2c(cnn2-c2ccc(F)cc2)c1)c1ccc2c(c1)OCCO2`, the growth in the experiment on BT-549 breast was 32.9%; with MDA-MB-435 melanoma, 45.4%; with SW-620 colon, 62%; in the experiment with MCF7 breast, 46.4%; in the experiment on HCT-116 colon it was 38.6%; with HCC-2998 colon, 28.1%. In addition, the growth in the experiment with KM12 colon was 36.1%.
As for `O=C(Nc1nn(-c2ccc(Cl)cc2Cl)nc1-c1ccccc1)c1ccccc1`, the growth in the experiment on BT-549 breast is 119%; in the experiment on MDA-MB-435 melanoma, 95.3%; with SW-620 colon, 105%; in the experiment on MCF7 breast, 105%; in the experiment with HCT-116 colon, 84.3%; in the experiment with HCC-2998 colon it was 108%. In addition, the growth in the experiment on KM12 colon is 80.8%.
Take `CC(=O)[C@@H]1CCC=C2CC[C@]3(C)[C@@H](CC[C@@H]4[C@@]5(C)CCCNC(C)(C)[C@@H]5CC[C@]43C)[C@H]21`: the growth was 75.9% in the experiment on BT-549 breast; -71.1% (active) in the experiment on MDA-MB-435 melanoma; -58.9% (active) in the experiment with SW-620 colon; -72.9% (active) with MCF7 breast; -96.2% (active) in the experiment with HCT-116 colon; -93.8% (active) in the experiment on HCC-2998 colon. In the experiment on KM12 colon, the growth is -79% (active).
Regarding `Brc1c2c(c(Br)c3ccccc13)CCCC2`, the growth is 112% in the experiment with BT-549 breast; 111% in the experiment with MDA-MB-435 melanoma; 103% in the experiment on SW-620 colon; 96% with MCF7 breast; 91.4% with HCT-116 colon; 110% in the experiment on HCC-2998 colon. The growth in the experiment on KM12 colon is 102%.
In the case of `CCOC(=O)c1[nH]c(=O)c2c(C)nc(-c3ccccc3)cc2c1O`, the growth was 146% in the experiment on BT-549 breast; 109% in the experiment on MDA-MB-435 melanoma; 98.3% in the experiment on SW-620 colon; 92.7% in the experiment on MCF7 breast; 95% with HCT-116 colon; 110% with KM12 colon.
Consider `CCCCCCCCCCCCCCCC(N)c1ccccc1` (stereo unspecified), for which the growth with BT-549 breast is 92.9%; in the experiment on MDA-MB-435 melanoma it was 6.53% (active); in the experiment on SW-620 colon, -49.3% (active); in the experiment with MCF7 breast, -67.3% (active); with HCT-116 colon, -100% (active); in the experiment with HCC-2998 colon, -98.2% (active). Besides, the growth with KM12 colon is -75.4% (active).

The values above are taken from PubChem BioAssay (NCI).
